Compounds without any hit were thinned out: in the full panel of roughly 83,000, 20% have a hit.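 Each cell line was grown in a 96-well plate and treated with one concentration of compound for 48 hours. Values below 10 were considered active.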 Values without a mark were called inactive. Activity calls are given as the source filed them.
The compounds below were run on OVCAR-4 ovarian (assay: NCI-60 one-dose screen, 48 h (100 = growth as untreated, 0 = no growth, -100 = all killed)). Details: 10 µM unless noted.
Procedure: Growth inhibition of the OVCAR-4 human tumor cell line is measured as a screen for anti-cancer activity. Cells are grown in 96 well plates and exposed to the test compound for 48 hours. Compounds are tested at a single concentration, which is 10^-5 M for most compounds. The reported endpoint is percent growth (GI% or GIPRCNT), where numbers from 0 - 100% represent growth inhibition, and numbers from -100% - 0 represent cell death. For example, a value of 40 represents 60% growth inhibition. A value of 0 means no net growth occurred over the course of the experiment. A value of -40 indicates 40% of cells at the beginning of the experiment died by the end of the experiment. A value of -100 means all cells are dead at the end of the experiment.
NCI-60 Human Tumor Cell Lines Screen was performed using the standard one-dose NCI protocol, which is described in more detail at https://dtp.cancer.gov/discovery_development/nci-60/default.htm.
Compounds with GIPRCNT values below 10 were considered active. Activity score was based on GIPRCNT using the following formula: […]
Score is 0 for GIPRCNT values of 100 or above, 50 for GIPRCNT values of 0, and 100 for GIPRCNT values of -100.

Structure (SMILES) | growth
O=C1Nc2ccccc2SC1C1SC(=S)N(Cc2ccccc2)C1=O (stereo not given) | 59.8%
CCN(CC)CCCNC(=O)c1ccc(N)cc1 | 114%
O=C1CC(c2ccc3c(c2)OCO3)Nc2cc3c(cc21)OCO3 (stereo not given) | 49.9%
COc1ccc(OC)c(C(=O)Nc2cccc(-c3cc(=O)c4ccccc4o3)c2)c1 | 73.3%
O=C1C(Cl)C(c2ccccc2Cl)N1n1cnnc1 (stereo not given) | 97.5%
Cc1nn(-c2ccccc2)c2c1C(c1ccc([N+](=O)[O-])cc1)C(C#N)=C(N)O2 (stereo not given) | 100%
CC(=O)C(C(C)=O)c1nc2sc3cc(Cl)ccc3n2c(=N)c1C#N | 71.9%
CNC(=O)c1c(NC(=O)c2ccc(C(C)(C)C)cc2)sc2c1CCC(=O)C2 | -66.4% (active)
CC1=CC(=O)C(C(C)C)=CC1=Nc1cc(Br)c(O)c(Br)c1 | 37.2%
Cc1ccc(/C=C(\C#N)n2nnc3cc(Cl)c(Cl)cc32)cc1 | 29.3%
COc1ccc(-c2nnc(-c3ccc4c(c3)nc(-c3ccccc3)n4C3CCCCC3)o2)cc1 | 51%
CC(C)n1nc(C#Cc2cccc(O)c2)c2c(N)ncnc21 | -15% (active)
COc1cc2oc(-c3cccc(C(=O)Nc4ccc(C#N)cc4)c3)cc(=O)c2c(O)c1OC | 11.7%
O=C(Nc1ccc(N2CCCCC2)c(Cl)c1)c1ccc(Br)o1 | 73%
Fc1ccc(Nc2nc(Nc3ccc(-c4nc5ccccc5[nH]4)cc3)c3cn[nH]c3n2)cc1 | 81.8%
Cc1ccc(NSc2ccccc2[N+](=O)[O-])cc1 | 73.2%
O=[N+]([O-])c1ccc(-c2cc3c(Nc4ccc(Cl)c(C(F)(F)F)c4)ncnc3s2)cc1 | 11.1%
Cc1cc(-c2ccccc2)cc(SC#N)[n+]1[O-] | 41.2%
CC(=O)c1sc(-c2ccccc2)cc1N | 94.2%
COc1cc(NC(=O)c2cccc(-c3cc(=O)c4c(O)c(OC)c(OC)cc4o3)c2)cc(OC)c1OC | 58.6%

Structure (SMILES) | growth
COc1ccc(-c2cc(-c3ccc(Nc4nc(Nc5ccccc5)nc(Nc5ccc(Cl)cc5)n4)cc3)nc(N)c2C#N)cc1 | 4.19% (active)
N#Cc1c(N)nc2c(nnn2-c2cccc(C(F)(F)F)c2)c1N | 87.5%
Cl.[Pt].[c-]1ccccc1-c1ccccn1.c1ccc(P(c2ccccc2)C([PH+](c2ccccc2)c2ccccc2)[PH+](c2ccccc2)c2ccccc2)cc1 | 21.3%
Cc1nn(Cc2ccccc2)cc1C(=O)Nc1sc2c(c1C(N)=O)CCC(=O)C2 | -7.95% (active)
CCOC(=O)c1nnn(C(Cc2ccccc2Cl)C(=O)OCC)c1C (stereo not given) | 104%
CC(C)CCC[C@@H](C)[C@H]1CCC2C3=CCC4C(=O)C=CC(=O)C4C3CC[C@@]21C (stereo not given in full) | -9.33% (active)
CCCCNC(=O)NS(=O)(=O)c1ccc(N2N=C(c3ccc(C)cc3C)CC2c2ccc(N(C)C)cc2)cc1 (stereo not given) | 64%
COc1cc(/C=C/C(=O)c2ccc(Nc3nc(Nc4ccccc4)nc(Nc4ccc(Cl)cc4)n3)cc2)cc(OC)c1OC | 61%
COc1ccc(/C=C(\C#N)n2nnc3cc(F)c(F)cc32)c(OC)c1OC | 60.6%
Cc1c(C(=O)O)nnn1-c1nccs1 | 96.7%
Cc1nc2ccc(C(=O)NCc3cc(C(=O)O)c(C)o3)cc2nc1C | 95.4%
C#CC[C@H](N)C(=O)O | 107% [20 µM]
COc1ccc(-c2cn(-c3cccc(C(=O)/C=C/c4cc(OC)c(OC)c(OC)c4)c3)c(=O)[nH]2)cc1 | 25%
COc1cccc(CCC2CCCN(c3cc(C)nc(N)n3)C2)c1 (stereo not given) | 52.2%
N#Cc1c(NC(=O)c2ccccc2I)sc2c1CCCC2 | 79.9%
COc1cc2cc(Oc3ccc(NC(=O)Nc4cc(C(F)(F)F)cc(C(F)(F)F)c4)cc3)c(C)nc2cc1OCCN1CCCCC1 | -90.6% (active)
Cc1nc(Nc2ccc(NC(=S)Nc3ccccc3)cc2)nc2nc(Nc3cccc(Cl)c3)[nH]c(=O)c12 | 102%
O=C(/C=C/C12c3ccccc3C(c3ccccc31)C1C(=O)N(c3ccccc3)C(=O)C12)c1ccc(Cl)cc1 (stereo not given) | 17.6%
NC(=S)c1csc(CCNC(=O)c2ccccc2)n1 | 91.2%
Clc1ccc(-c2nnc(Cn3ccnc3)o2)cc1 | 102%

Source: PubChem BioAssay (NCI)
